Max response, Potency and outcome data for 29 molecules are collected here from PubChem BioAssay (NCATS).

Common to all, as to assay: Cytotoxic Profiling of Annotated Libraries Using Quantitative High-Throughput Screening (AID 1296008); further: nearly all actives have a fitted effect of over 60% in size
Details in all cases: Five cell lines viability, CellTiter-Glo ATP luminescence, 48-72 h; max response: stronger effect = lower value
(Cellular ATP, detected with luciferase, serves as a proxy for viable cell number.)

The test system of experiment [1] is HaCat. The gist of the method: (§1)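 Compounds were pin-transferred onto cells and incubated 48 or 72 hr at 37 degree Celsius, 95% humidity. CellTiter-Glo was added, plates sat 10 min at room temperature, then ATP-coupled luminescence was imaged as the viability read-out.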
In experiment [2] the test system is KB-3-1. The gist of the method:
as §1

Experiment [3] deals with NIH3T3. The gist of the method: as §1

Inconclusive results are not listed. Values without a mark were called inactive. The source made the active and inactive calls. The call rests on the fitted dose curve; in most records, active means well fitted inhibition curve with a large enough effect; inconclusive means small, poorly fitted or top-dose-only effect; inactive means flat fitted curve, though single readings scatter.
On the % scale 0 is the no-effect control and ±100 the full control effect; potency means the concentration at half of the fitted maximal effect.

As to `Cc1cc(C(=O)N2Cc3cnn(C)c3Nc3ccccc32)ccc1CNC(=O)N1CCC[C@H]1C(=S)N1CCCN(C)CC1`, the figures for the max response in experiment [1] and in experiment [2] were -21.4% and 2.82%, respectively.

On to `CNCc1ccc(-c2cc(-c3nc(-c4ccc(S(=O)(=O)C(C)C)cc4)cnc3N)on2)cc1`, for which the max response in experiment [1] is -11.6%. Further, the Potency in experiment [2] was 1.3 µM (active).

With `Cc1cc(N(C)C)ccc1-c1nc2ccc(-c3nc4ccc(N5CCN(C)CC5)cc4[nH]3)cc2[nH]1`, the max response in experiment [1] is -16.4%. For the same molecule, the Potency in experiment [2] was 23.1 µM (active).

With `Cn1nnc(-c2ccc(-c3ccc(N4C[C@H](COP(=O)(O)O)OC4=O)cc3F)cn2)n1`, the max response is 0.171% in experiment [1] and -33% in experiment [2].

For `CCC(Nc1ncnc2nc[nH]c12)c1nc2cccc(F)c2c(=O)n1-c1ccccc1` (centres undefined), the max response in experiment [1] was -6.65%. For the same molecule, in experiment [2], the call was inactive.

For `Cc1cc(C(N)=O)ccc1-n1c(CCC(=O)O)ccc1-c1ccc(-n2ccnc2)cc1`, the max response was -1.63% in experiment [1], 7.2% in experiment [2] and -2.74% in experiment [3].

Regarding `COc1ccccc1NC(=O)OCC1CCN(C(=O)OC(C)(C)C)CC1`, the max response was 2.46% in experiment [1] and -8.5% in experiment [2].

As to `COc1ccc(-c2cnc(-c3cccc4c3-c3ccccc3C4=O)o2)cc1`, the max response in experiment [1] was -2.01%. In addition, in experiment [2], the Potency was 0.0709 µM (active).

On to `COc1cc(O)cc(C)c1C(=O)O[C@@H]1[C@H](O)[C@@H](CO)O[C@H]1n1ccc(=O)[nH]c1=O`, for which the max response is -4.84% in experiment [1] and -16.4% in experiment [2].

Take `CC(C)(C)Nc1nc(Nc2ccc(C(N)=O)cc2)cc(N)c1C#N`: the max response in experiment [1] was -5.65%. Besides, the Potency in experiment [2] is 5.8 µM (active).

`COc1cc2ncnc(Nc3cccc(O)c3)c2cc1OC`: in experiment [1], the Potency was 4.61 µM (active). Also, the outcome in experiment [2] was inactive.

Turning to `CN1CCC(Nc2nc(Nc3ccc(Oc4ccccc4)cc3)c3c(=O)[nH]cc(Br)c3n2)CC1`, the Potency was 4.11 µM (active) in experiment [1] and 5.8 µM (active) in experiment [2].

As for `C[C@@H]1C[C@@H]2O[C@H]2/C=C\C=C\C(=O)Cc2c(Cl)c(O)cc(O)c2C(=O)O1`, the Potency in experiment [1] is 3.6 µM (active); in experiment [2] it was 2.27 µM (active).

With `C[C@@H]1O[C@@H](O[C@H]2[C@H](O)[C@@H](O)[C@H](O[C@H]3[C@H](O[C@H]4CC[C@@]5(C)C(=CC[C@@H]6C5CC[C@]5(C)[C@@H]7[C@H](C[C@@H]65)O[C@]5(CC[C@@](C)(CO[C@@H]6O[C@H](CO)[C@@H](O)[C@H](O)[C@H]6O)O5)[C@H]7C)C4)O[C@H](CO)[C@@H](O)[C@@H]3O)O[C@@H]2CO)[C@H](O)[C@H](O)[C@H]1O` (some centres undefined), the max response in experiment [1] was -8.19%. Besides, in experiment [2], the Potency was 0.778 µM (active).

On to `CO[C@H]1/C=C\O[C@@]2(C)Oc3c(C)c(O)c4c(O)c(c5c(nc6cc(C)ccn65)c4c3C2=O)NC(=O)/C(C)=C\C=C/[C@H](C)[C@H](O)[C@@H](C)[C@@H](O)[C@@H](C)[C@H](OC(C)=O)[C@@H]1C`, for which the max response in experiment [1] was -2.81%; in experiment [2] it was 9.37%.

Regarding `Nc1ccc(/C=C/C(=O)NCc2cc3cc(-c4ccc(C(=O)N5CCC(F)(F)CC5)cc4)cc(-c4ccc(F)cc4)c3o2)cn1`, the Potency in experiment [1] was 5.17 µM (active); in experiment [2] it was 0.92 µM (active).

With `CC(C)(C)Nc1nc2cc(Cl)c(Cl)cc2nc1S(C)(=O)=O`, the Potency was 5.8 µM (active) in experiment [1] and 13 µM (active) in experiment [2].

Regarding `CCOc1cc(C)c(Cl)cc1S(=O)(=O)n1cnc2ccccc21`, the max response in experiment [1] was -29.2%. The result in experiment [2] was inactive.

With `CC1=C(C(=O)O)/C(=C/CO[C@@H]2O[C@H](COC(=O)/C=C/c3ccc(O)cc3)[C@@H](O)[C@H](O)[C@H]2O)C(O)C1` (some centres undefined), the max response is -4.87% in experiment [1] and 2.44% in experiment [2].

Consider `N#CC(c1ccnc(OCc2ccc(CN3CCOCC3)cc2)n1)c1nc2ccccc2s1` (centres undefined), for which the figures for the max response in experiment [1] and in experiment [2] were 0.847% and -18.3%, respectively.

For `COc1cccc(-c2cc(NCc3ccc4c(c3)OCO4)nc(N)n2)c1`, the max response in experiment [1] is -46.3%. Also, in experiment [2], the Potency is 0.231 µM (active).

In the case of `CC[C@]1(O)CC2CN(CCc3c([nH]c4ccccc34)[C@@](C(=O)OC)(c3cc4c(cc3OC)N(C=O)[C@H]3[C@@](O)(C(=O)OC)[C@H](OC(C)=O)[C@]5(CC)C=CCN6CC[C@]43[C@@H]65)C2)C1` (some centres undefined), the max response in experiment [1] was 3.94%. In addition, the Potency in experiment [2] was 0.0081 µM (active).

As for `O=C(O)c1cc2cccc([N+](=O)[O-])c2[nH]1`, the max response is -11.1% in experiment [1] and 5.58% in experiment [2].

On to `CC(=O)O[C@@](C)(C(=O)/C=C/C(C)(C)O)[C@H]1[C@H](O)C[C@@]2(C)[C@@H]3CC=C4[C@@H](C=C(O)C(=O)C4(C)C)[C@]3(C)C(=O)C[C@]12C`, for which the results for the Potency in experiment [1] and in experiment [2] were 1.42 µM (active) and 1 µM (active), respectively.

Regarding `Cc1nc(NC(=O)N2CCCC2C(N)=O)sc1-c1csc(C(C)(C)C)n1` (centres undefined), the Potency in experiment [1] is 5.17 µM (active). Further, in experiment [2], the result was inactive.

Consider `CCCCNc1ccc(-c2ccc(CN3CCOCC3)cn2)c(NC2CCC(O)CC2)c1` (centres undefined), for which the max response in experiment [1] was -2.49%; in experiment [2] it was -18.8%.

Consider `COc1ccc(C(=O)Nc2ncc(-c3ccc(C(=O)O)cc3)s2)cc1`, for which the Potency in experiment [1] was 5.8 µM (active); in experiment [2] it was 2.91 µM (active).

As to `COCCOc1cnc2ccn([C@H](C)c3nnc4c(F)cc(-c5cnn(C)c5)cn34)c(=O)c2c1`, the max response in experiment [1] is 4.9%; in experiment [2], 1.49%.

With `COc1ccc(C2=N[C@@H](c3ccc(Cl)cc3)[C@@H](c3ccc(Cl)cc3)N2C(=O)N2CCNC(=O)C2)c(OC(C)C)c1`, the max response was -13.8% in experiment [1] and 6.36% in experiment [2].
